Results published in PubChem BioAssay (Tox21).
Results filed as inconclusive are left out. Where a call stands in place of a potency, no number is given. Active and inactive are the calls of the source. Unless noted, the call rests on the fitted dose curve.

Key:
[1] = Nuclear factor erythroid 2-related factor 2/antioxidant responsive element (Nrf2/ARE) small molecule agonists: luciferase reporter gene qHTS assay in human keratinocytes (AID 1919969); further: nearly all actives have a fitted effect of over 35% in size; further: potency means the concentration at half of the fitted maximal effect
[2] = biological target: Gonadotropin-releasing hormone receptor (Homo sapiens) (UniProt P30968); assay: Human gonadotropin-releasing hormone receptor (GnRHR) small molecule agonists, calcium flux assay in GnRHR-HEK293 cells (AID 1920063); further: nearly all actives have a fitted effect of over 35% in size
Method in brief: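 Calcium-dye fluorescence, Ex/Em=480/540, recorded every 1 sec over 3 min after compound addition to GnRHR-HEK293 cells. Cells had been seeded 18 hours earlier and dye-loaded for 1 hour at 37 C. Fifteen concentrations, triplicates.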

[3] = biological target: KiSS-1 receptor (Homo sapiens) (UniProt Q969F8); assay: Human kisspeptin (KISS1R) small molecule agonists, calcium flux assay in KISS1R-HEK293 cells (AID 1920064; active means well fitted activation curve with a large enough effect in the repeat runs)
Method in brief: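 Calcium flux read-out: kinetic fluorescence at Ex/Em=480/540, 1 s intervals over 3 min, after pin-tool compound addition to dye-loaded KISS1R-HEK293 cells. Fifteen concentrations, triplicates.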

[4] = G protein-coupled receptor (GPCR) small molecule agonists, calcium flux assay: HEK293 wild type cell line counter screen (AID 1920065)
Method in brief: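 Agonist mode; 18 h seeding at 37 C, 1 h dye load at 37 C; compounds pinned from DMSO, ATP as positive control; kinetic fluorescence 480/540 nm, 3 min, 1 s reads; 15 concentrations, triplicate.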

[5] = p53 small molecule agonists, cell-based qHTS assay with rat liver microsomes: qHTS cell viability counter screen (AID 1963580); further: nearly all actives have a fitted effect of over 45% in size
Method in brief: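 Counter screen for cytotoxicity under metabolic activation: rat liver microsomes and NADPH, 0.5 mg/mL final each, added with compounds to p53RE-bla HCT-116 cells; 16 h at 37 C, then ATP luminescence read.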

[6] = p53 small molecule agonists, cell-based qHTS assay: qHTS cell viability counter screen (AID 1963581); further: nearly all actives have a fitted effect of over 45% in size
Method in brief: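 Cytotoxicity read-out: ATP-based luminescence (CellTiter-Glo, 30 min RT) measured in the same wells as the p53 reporter assay, HCT-116 p53RE-bla cells, 16 h compound exposure at 37 C.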

[7] = biological target: 5-hydroxytryptamine receptor 2A (Homo sapiens) (UniProt P28223); assay: 5-hydroxytryptamine receptor 2A (HTR2A) small molecule antagonists, cell-based qHTS assay (AID 1963586); further: nearly all actives have a fitted effect of over 45% in size; further: potency means the concentration at half of the fitted maximal effect
Method in brief: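 CHO cells stably expressing human HTR2A were plated for 18 h at 37 C, then loaded with calcium dye for 1 h. Compounds were preincubated 5 min at room temperature before DOI (4 nM solution) was added. Kinetic fluorescence was read for 3 min.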

[8] = biological target: 5-hydroxytryptamine receptor 2A (Homo sapiens) (UniProt P28223); assay: 5-hydroxytryptamine receptor 2A (HTR2A) small molecule agonists, cell-based qHTS assay (AID 1963587); further: nearly all actives have a fitted effect of over 30% in size
Method in brief: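 HTR2A-CHO cells, plated 18 h at 37 C/5% CO2, dye-loaded 1 h at 37 C; compounds in DMSO added by pin tool (agonist mode). Intracellular calcium flux read as kinetic fluorescence on FDSS over 2 min at 1 s intervals.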

[9] = biological target: Muscarinic acetylcholine receptor M1 (Homo sapiens) (UniProt P11229); assay: Cholinergic receptor muscarinic 1 (CHRM1) small molecule antagonists, cell-based qHTS assay (AID 1963588); further: nearly all actives have a fitted effect of over 40% in size
Method in brief: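 Compounds were tested at 15 concentrations in three independent runs. Dye-loaded CHRM1-CHO cells were exposed 5 min at room temperature before stimulation by acetylcholine added at 50nM. Intracellular calcium was read kinetically on FDSS for 3 min.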

[10] = biological target: Muscarinic acetylcholine receptor M1 (Homo sapiens) (UniProt P11229); assay: Cholinergic receptor muscarinic 1 (CHRM1) small molecule agonists, cell-based qHTS assay (AID 1963589); further: nearly all actives have a fitted effect of over 35% in size
Method in brief: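 Calcium flux read-out: kinetic fluorescence at 1 sec intervals after pin-tool compound addition to dye-loaded CHRM1-CHO cells (human M1). Agonist mode; 15 concentrations tested in triplicate independent runs.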

[11] = cAMP Responsive Elements (CRE) small molecule agonists, cell-based qHTS assay (AID 1963590)
Method in brief: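 Beta-lactamase reporter readout: LiveBLAzer B/G FRET substrate, 2 h at room temperature, added after 3 h compound treatment of CRE-bla HEK 293T cells at 37 C/5% CO2.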

[12] = cAMP Responsive Elements (CRE) small molecule antagonists, cell-based qHTS assay (AID 1963591; active means well fitted inhibition curve with a large enough effect in the signal ratio in the repeat runs, not every such curve was filed as active; the % refers to the signal ratio)
Method in brief: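 HEK293T CRE-bla; 18 h preincubation; compound pin-transfer; NKH477 0.25 uM final, 3 h, 37 C; LiveBLAzer FRET substrate 2 h RT.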

[13] = biological target: Beta-2 adrenergic receptor (Homo sapiens) (UniProt P07550); assay: Adrenergic beta2 receptor (ADRB2) small molecule antagonists, cell-based qHTS assay (AID 1963592); further: series mostly up to about 92 µM; nearly all actives have a fitted effect of over 50% in size
Method in brief: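 Assay format: CHO-ADRB2 cells, 18-20hr seeding at 37C/5% CO2, then compound plus 1nM isoproterenol agonist mix for 0.5hr RT. Homogeneous time-resolved fluorescence cAMP detection after 1hr, expressed as 665/615 nm ratio.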

[14] = biological target: Beta-2 adrenergic receptor (Homo sapiens) (UniProt P07550); assay: Adrenergic beta2 receptor (ADRB2) small molecule agonists, cell-based qHTS assay (AID 1963593);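 further: CHO cells stably overexpressing human ADRB2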
Method in brief: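 CHO cells stably over-expressing ADRB2 were plated overnight at 37C, then dosed with compounds plus a stimulation mix containing 100uM IBMX and 25uM Ro-20-1724 for 0.5hr at room temperature. cAMP was measured by HTRF competition, 1hr.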

[15] = biological target: D(2) dopamine receptor (Homo sapiens) (UniProt P14416); assay: Dopamine D2 receptor (DRD2) small molecule agonists, cell-based qHTS assay (AID 1963594); further: nearly all actives have a fitted effect of over 35% in size
Method in brief: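 HEK293 cells stably expressing DRD2 were cultured 24 h at 37 C, then given Ro20-1724 (0.1 mM final) and compounds for 10 min at room temperature. NKH477 (200nM) was then added for 30 min. cAMP was read by HTRF.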

[16] = biological target: D(2) dopamine receptor (Homo sapiens) (UniProt P14416); assay: Dopamine D2 receptor (DRD2) small molecule antagonists, cell-based qHTS assay (AID 1963595; active means well fitted inhibition curve with a large enough effect in the signal ratio in the repeat runs, with a control signal flat; the % refers to the signal ratio; further: potency means the concentration at half of the fitted maximal effect)
Method in brief: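 Antagonism was scored as restored cAMP in HEK293-DRD2 cells. These cells were stimulated with 200 nM NKH477 and 12 nM quinpirole for 30 min at room temperature, in the presence of 0.1 mM Ro20-1724.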

[17] = p53 small molecule agonists, cell-based qHTS assay with human liver microsomes: qHTS cell viability counter screen (AID 1963579); further: nearly all actives have a fitted effect of over 45% in size
Method in brief: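 Cytotoxicity counter screen: p53RE-bla, 4,000 cells/well; 5 h settle, 37 C/5% CO2; cpd + HLM 0.5 mg/mL + NADPH 0.5 mg/mL (final); 16 h, 37 C; CellTiter-Glo, 30 min RT, luminescence.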

[18] = p53 small molecule agonists, cell-based qHTS assay with human liver microsomes (AID 1963577)
Method in brief: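 Fluorescence of the beta-lactamase reporter in p53RE-bla cells, detected with LiveBLAzer substrate (2 h, room temperature, dark), served as the read-out after 16 h compound exposure at 37 C with human liver microsomes and NADPH, each 0.5 mg/mL final.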

[19] = p53 small molecule agonists, cell-based qHTS assay with rat liver microsomes (AID 1963578)
Method in brief: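 Cells carrying a p53 response element–beta-lactamase reporter were plated and rested 5 h, then dosed with compound in DMSO plus rat liver microsomes and NADPH, each at 0.5 mg/mL final. After 16 h at 37 C, LiveBLAzer substrate was added for 2 h.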

[20] = p53 small molecule agonists, cell-based qHTS assay (AID 1963582; active means well fitted activation curve with a large enough effect in the signal ratio in the repeat runs, not every such curve was filed as active; the % refers to the signal ratio)
Method in brief: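 Fluorescence intensity read-out of a beta-lactamase reporter under a p53 response element. Cells were exposed to DMSO-dissolved compounds for 16 h at 37 C, then developed with FRET substrate for 2 h at RT.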

Chain of Muscarinic acetylcholine receptor M1 (Homo sapiens) (P11229 whole entry, looked up): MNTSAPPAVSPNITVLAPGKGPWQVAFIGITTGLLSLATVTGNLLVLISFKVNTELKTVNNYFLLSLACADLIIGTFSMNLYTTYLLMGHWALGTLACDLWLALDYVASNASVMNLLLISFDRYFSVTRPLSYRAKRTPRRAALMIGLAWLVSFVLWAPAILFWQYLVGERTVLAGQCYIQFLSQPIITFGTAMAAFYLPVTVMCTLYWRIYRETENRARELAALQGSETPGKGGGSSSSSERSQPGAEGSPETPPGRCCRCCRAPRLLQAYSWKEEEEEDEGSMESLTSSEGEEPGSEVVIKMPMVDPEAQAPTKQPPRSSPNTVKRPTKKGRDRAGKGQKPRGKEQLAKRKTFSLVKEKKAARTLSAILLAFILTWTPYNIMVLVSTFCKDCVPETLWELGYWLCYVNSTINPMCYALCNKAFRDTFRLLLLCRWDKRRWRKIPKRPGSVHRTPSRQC
Chain of Beta-2 adrenergic receptor (Homo sapiens) (P07550 whole entry, looked up): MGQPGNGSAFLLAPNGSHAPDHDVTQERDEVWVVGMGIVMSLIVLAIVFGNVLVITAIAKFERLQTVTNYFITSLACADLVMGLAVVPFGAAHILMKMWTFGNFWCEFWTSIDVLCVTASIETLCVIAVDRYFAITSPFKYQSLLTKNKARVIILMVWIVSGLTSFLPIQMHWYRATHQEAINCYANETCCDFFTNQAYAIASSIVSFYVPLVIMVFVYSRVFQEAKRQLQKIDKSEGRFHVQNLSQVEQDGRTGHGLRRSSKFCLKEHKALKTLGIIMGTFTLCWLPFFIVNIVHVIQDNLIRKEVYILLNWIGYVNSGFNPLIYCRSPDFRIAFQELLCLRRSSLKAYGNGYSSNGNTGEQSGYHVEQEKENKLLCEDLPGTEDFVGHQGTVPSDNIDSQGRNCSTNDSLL
Chain of Gonadotropin-releasing hormone receptor (Homo sapiens) (P30968 whole entry, looked up): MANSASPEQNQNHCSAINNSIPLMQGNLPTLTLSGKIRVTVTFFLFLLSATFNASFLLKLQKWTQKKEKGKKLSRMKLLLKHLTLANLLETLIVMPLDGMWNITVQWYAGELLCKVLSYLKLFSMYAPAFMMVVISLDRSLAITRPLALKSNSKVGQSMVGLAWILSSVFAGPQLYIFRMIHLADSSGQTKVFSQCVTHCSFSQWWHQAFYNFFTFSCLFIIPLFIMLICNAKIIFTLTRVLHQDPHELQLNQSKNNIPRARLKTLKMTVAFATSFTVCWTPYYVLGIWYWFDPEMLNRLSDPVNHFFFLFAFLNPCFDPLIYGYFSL
Chain of 5-hydroxytryptamine receptor 2A (Homo sapiens) (P28223 whole entry, looked up): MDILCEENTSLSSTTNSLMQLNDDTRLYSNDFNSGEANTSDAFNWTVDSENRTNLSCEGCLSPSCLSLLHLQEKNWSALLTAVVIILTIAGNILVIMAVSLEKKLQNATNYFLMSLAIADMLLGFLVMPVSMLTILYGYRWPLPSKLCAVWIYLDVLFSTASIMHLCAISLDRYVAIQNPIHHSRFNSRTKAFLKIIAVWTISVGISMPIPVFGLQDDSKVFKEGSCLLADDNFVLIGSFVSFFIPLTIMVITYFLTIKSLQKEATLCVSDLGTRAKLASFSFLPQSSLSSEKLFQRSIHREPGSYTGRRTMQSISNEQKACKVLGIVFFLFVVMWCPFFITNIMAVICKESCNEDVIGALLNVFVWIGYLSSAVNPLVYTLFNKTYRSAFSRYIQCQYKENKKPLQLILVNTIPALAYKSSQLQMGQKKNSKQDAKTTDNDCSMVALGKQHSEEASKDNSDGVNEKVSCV
Chain of D(2) dopamine receptor (Homo sapiens) (P14416 whole entry, looked up): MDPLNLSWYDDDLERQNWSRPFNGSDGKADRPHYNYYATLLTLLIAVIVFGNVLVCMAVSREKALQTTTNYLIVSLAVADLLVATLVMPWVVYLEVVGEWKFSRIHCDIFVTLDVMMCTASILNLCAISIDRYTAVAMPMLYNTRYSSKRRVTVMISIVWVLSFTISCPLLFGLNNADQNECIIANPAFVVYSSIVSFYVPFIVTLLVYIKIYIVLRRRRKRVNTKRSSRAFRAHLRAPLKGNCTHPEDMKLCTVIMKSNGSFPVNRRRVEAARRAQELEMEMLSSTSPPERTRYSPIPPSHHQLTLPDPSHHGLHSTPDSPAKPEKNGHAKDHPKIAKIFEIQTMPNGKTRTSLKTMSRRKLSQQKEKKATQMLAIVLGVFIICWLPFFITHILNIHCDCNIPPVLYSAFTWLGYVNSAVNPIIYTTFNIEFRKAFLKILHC
Chain of KiSS-1 receptor (Homo sapiens) (Q969F8 whole entry, looked up): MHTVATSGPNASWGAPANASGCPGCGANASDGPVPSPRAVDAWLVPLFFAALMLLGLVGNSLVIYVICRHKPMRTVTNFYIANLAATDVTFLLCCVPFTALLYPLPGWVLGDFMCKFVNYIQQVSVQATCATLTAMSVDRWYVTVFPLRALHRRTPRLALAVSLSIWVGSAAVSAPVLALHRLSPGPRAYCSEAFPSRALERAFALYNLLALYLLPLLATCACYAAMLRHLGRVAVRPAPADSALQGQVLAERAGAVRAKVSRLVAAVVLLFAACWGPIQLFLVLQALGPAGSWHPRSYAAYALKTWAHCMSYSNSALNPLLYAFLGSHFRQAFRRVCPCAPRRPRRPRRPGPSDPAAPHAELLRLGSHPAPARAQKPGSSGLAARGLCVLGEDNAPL

SMILES | Potency [1] | Potency [2] | Potency [3] | Potency [4] | Potency [5] | Potency [6] | Potency [7] | Potency [8] | Potency [9] | Potency [10] | Potency [11] | Potency [12] | Potency [13] | Potency [14] | Potency [15] | Potency [16] | Potency [17] | Potency [18] | Potency [19] | Potency [20]
Nc1c[n+](N2CCOCC2)no1 | inactive | inactive | inactive | inactive | inactive | inactive | inactive | inactive | inactive | inactive | inactive | inactive | inactive | inactive | inactive | inactive |  |  |  | 
O=C(O)CCc1nc(-c2ccccc2)c(-c2ccccc2)o1 | inactive | inactive | inactive | inactive |  |  |  |  |  |  |  |  | inactive | inactive | inactive |  |  |  |  | 
N[C@@H]1CONC1=O | inactive | inactive | inactive | inactive |  | inactive | inactive | inactive | inactive | inactive | inactive | inactive | inactive | inactive | inactive |  | inactive |  |  | 
Nc1ccc(O)c([N+](=O)[O-])c1 | 19300 nM (active) | inactive | inactive | inactive | inactive |  |  | inactive | inactive | inactive |  |  |  |  |  |  |  |  |  | 
O=S(=O)(O)c1cc(O)c2ccc(Nc3ccccc3)cc2c1 | inactive | inactive | inactive | inactive |  |  | inactive | inactive | inactive | inactive | inactive | inactive | inactive |  | inactive | inactive | inactive |  |  | 
NC(=O)C1(N2CCCCC2)CCN(CCCN2c3ccccc3CCc3ccc(Cl)cc32)CC1 | inactive | inactive | inactive |  | inactive |  | 103 nM (active) |  | inactive | inactive |  |  |  |  | inactive | 376 nM (active) | inactive | inactive | inactive | 
O=[N+]([O-])c1ccc(NCCO)c(OCCO)c1 | inactive | inactive | inactive |  | inactive | inactive | inactive | inactive | inactive | inactive | inactive | inactive | inactive |  | inactive |  | inactive | inactive | inactive | inactive
CCCCCCCCCCCCCCCS(=O)(=O)Oc1ccccc1 | inactive | inactive | inactive |  | inactive | inactive | inactive |  | inactive | inactive | inactive | inactive | inactive |  | inactive | inactive | inactive | inactive | inactive | inactive
